The values below come from ChEMBL document CHEMBL3988442, “University of Dundee, Small-Polar-MMV Screening Library” (2021).

Structures are written as SMILES.

The first assay addresses T1, Aspartate--tRNA(Asp/Asn) ligase (Mycobacterium tuberculosis (strain ATCC 25618 / H37Rv)) (UniProt P9WFW3).
T1 sequence (whole entry): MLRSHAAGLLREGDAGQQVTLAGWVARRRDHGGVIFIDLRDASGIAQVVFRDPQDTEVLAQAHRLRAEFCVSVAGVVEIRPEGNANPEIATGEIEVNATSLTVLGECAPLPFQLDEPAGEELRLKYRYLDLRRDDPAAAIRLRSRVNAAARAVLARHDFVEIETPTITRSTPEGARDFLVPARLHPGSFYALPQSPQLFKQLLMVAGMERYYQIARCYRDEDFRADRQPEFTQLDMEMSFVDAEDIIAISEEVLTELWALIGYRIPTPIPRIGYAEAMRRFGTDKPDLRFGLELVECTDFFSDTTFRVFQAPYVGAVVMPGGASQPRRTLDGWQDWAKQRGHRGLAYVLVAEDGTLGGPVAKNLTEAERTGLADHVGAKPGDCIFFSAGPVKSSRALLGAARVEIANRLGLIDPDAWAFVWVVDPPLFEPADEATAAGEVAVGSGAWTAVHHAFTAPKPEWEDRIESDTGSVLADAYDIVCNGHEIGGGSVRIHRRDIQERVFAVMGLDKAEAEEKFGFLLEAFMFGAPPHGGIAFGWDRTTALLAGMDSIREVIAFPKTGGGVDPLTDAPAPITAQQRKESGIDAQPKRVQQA
Briefly: Assay for Asp RNA synthetase-1 from Mycobacterium tuberculosis. Format: functional. The arrangement: scale not given: direction of the effect not stated beside the values. Conditions: 30 µM.
For the molecule `CC(C)c1cc(C(=O)N(C)Cc2cccc3ncccc23)n(C)n1`, the Percent Effect was -4.72%.

Take `CCN(CC1CCOC1)C(=O)c1ccccc1NS(=O)(=O)CC` (stereo not given): the Percent Effect is -4.47%.

In the case of `COc1ccc(CN(Cc2cccnc2)CC2CCCO2)c(OC)c1` (stereo not given), the Percent Effect is -3.99%.

Take `Fc1ccc(CN2CCCC2c2cncc(-n3ccnc3)n2)cc1` (stereo not given): the Percent Effect turned out to be 3.75%.

As for `CN(CCCc1cnn(C)c1)C(=O)C1COc2ccccc2C1` (stereo not given), the Percent Effect worked out at 11.4%.

Turning to `Cc1nn(C)c(N(C)C)c1CNC1CCOc2c(F)cccc21` (stereo not given), the Percent Effect was -0.433%.

As for `O=C(CCCc1cn[nH]c1)N1C[C@@H](CN2CCOCC2)[C@@H](CO)C1`, the Percent Effect was determined as 4.17%.

For `CCCc1cc(NC2CCc3ncnn3C2)n2ncnc2n1` (stereo not given), the Percent Effect was -2.01%.

In the case of `Cc1cccc(-c2nc(CN3CCc4cnc(C)nc4C3)no2)c1`, the Percent Effect was 4.76%.

As for `Cc1cccnc1CNCC1(O)CCCN(Cc2ccc(F)cc2)C1=O` (stereo not given), the Percent Effect turned out to be 0.386%.

Regarding `CCNC(=O)c1ccc(CNCc2c(C)nn(C)c2N(C)C)cc1`, the Percent Effect was -0.75%.

As for `CC(C)OCc1ccc(CNC(=O)CC(F)(F)F)cc1`, the Percent Effect was -1.66%.

Consider `O=C(c1ccn(-c2cccc(Cl)c2)n1)N1CCN(C2CC2)CC1`, for which the Percent Effect was -1.64%.

In the case of `N#Cc1cccc(S(=O)(=O)N2CCCCC2CCN2CCCC2=O)c1` (stereo not given), the Percent Effect was -2.87%.

`Cc1nc(C2CCCN(C(=O)CCCn3cccn3)C2)no1` (stereo not given): the Percent Effect is -5.28%.

On to `CN(CCn1nc2ccccn2c1=O)CC(=O)N1CCCC1`, for which the Percent Effect is -1.5%.

As for `CNCC(=O)N1CCCC(c2cccc(Nc3nc(C)cc(C)n3)n2)C1` (stereo not given), the Percent Effect came to 3.29%.

As for `CCn1cc(CN(C)S(=O)(=O)c2cnn(CC)c2C)c(C)n1`, the Percent Effect is -3.81%.

As for `CCc1nnc2n1CCN(C(=O)c1cc3cc(F)ccc3[nH]1)C2`, the Percent Effect is -1.91%.

As to `CN(C)C(=O)N1C[C@@H]2CCCO[C@@H]2[C@H](N(C)Cc2ccco2)C1`, the Percent Effect was -1.32%.

As for `CCc1nc(CN2CCCN(c3nc4ccccc4o3)CC2)no1`, the Percent Effect was 5.41%.

For `O=C1C(NCc2nnc3n2CCCC3)CCN1CC(F)(F)F` (stereo not given), the Percent Effect is -0.389%.

As for `Cc1cc(C(F)(F)F)nn1C(C)C(=O)Nc1ccncc1` (stereo not given), the Percent Effect is -0.755%.

Turning to `Cc1cnc2c(c1NCc1ccncc1)c(=O)n(C)c(=O)n2C`, the Percent Effect was -5.41%.

`CCNC(=O)[C@@H]1C[C@@H](NC(=O)c2cccnc2O)CN1Cc1ccsc1`: the Percent Effect was -2.94%.

Take `Cc1ccc(N(C)C2CCN(C(=O)CCc3ccco3)CC2)nn1`: the Percent Effect was 2.42%.

Take `COCCC(=O)N1C[C@H]2CN(Cc3cccc(C)n3)C(=O)[C@H]2C1`: the Percent Effect amounted to 0.774%.

As for `CN(C)S(=O)(=O)N1C[C@H](Oc2cccnc2)[C@H]2OCCC[C@H]21`, the Percent Effect stood at 2.32%.

Take `CC(=O)Nc1ncc(S(=O)(=O)Nc2ccc(F)cc2)s1`: the Percent Effect is 2%.

With `Cc1n[nH]c(C2CN(C(=O)c3ccnc(C4CC4)n3)CCO2)n1` (stereo not given), the Percent Effect is 1.3%.

Take `O=C1C[C@H]2[C@@H](CCN2C(=O)c2ccccc2)N1CCN1CCOCC1`: the Percent Effect was -3.74%.

Take `Cc1nc(CN2CCCC(CCNS(C)(=O)=O)C2)c[nH]1` (stereo not given): the Percent Effect is -4.89%.

As for `Cc1cc(C)cc(C2(C(=O)NC(C)Cn3ccnc3)CC2)c1` (stereo not given), the Percent Effect is -2.37%.

On to `Cc1c(C(=O)NCC2CCCO2)nnn1-c1cccc2c1CCN(C)C2` (stereo not given), for which the Percent Effect was found to be 3.06%.

For `O=C(CN1CCCCC1Cn1cccn1)NC1CCN(C2CC2)CC1` (stereo not given), the Percent Effect came out at 1.64%.

`OC(CN1CCN(c2ncccn2)CC1)c1cccc(F)c1` (stereo not given): the Percent Effect is -3.26%.

Regarding `CCc1nc(CN(C)CC(c2cccs2)N2CCOCC2)no1` (stereo not given), the Percent Effect is -4.22%.

With `CN(C)C(=O)CN1CCC2(CCCN(Cc3cccn3C)C2)C1=O` (stereo not given), the Percent Effect worked out at 2.49%.

On to `Cn1cc(CCNC(=O)NC2CCS(=O)(=O)C2)cn1` (stereo not given), for which the Percent Effect stood at 2.01%.

Consider `CCN(c1ccc(C(=O)N2CCCC2)cc1)S(=O)(=O)CC`, for which the Percent Effect came out at 5.6%.

For the next assay, the target named is Shiga toxin 2 (Escherichia coli O157:H7) (UniProt P09385+P09386). The experiment in a line: E. coli 0.157:H7 Shiga Toxin SOP - stx2 screening assay. Format: functional. Conditions: 30 µM. Details: scale not given: direction of the effect not stated beside the values.
For `CC(C)c1cc(C(=O)N(C)Cc2cccc3ncccc23)n(C)n1`, the Percent Effect was -15%.

As for `CCN(CC1CCOC1)C(=O)c1ccccc1NS(=O)(=O)CC` (stereo not given), the Percent Effect worked out at 33.3%.

For the molecule `COc1ccc(CN(Cc2cccnc2)CC2CCCO2)c(OC)c1` (stereo not given), the Percent Effect is -13.4%.

With `Fc1ccc(CN2CCCC2c2cncc(-n3ccnc3)n2)cc1` (stereo not given), the Percent Effect turned out to be 24.5%.

`CN(CCCc1cnn(C)c1)C(=O)C1COc2ccccc2C1` (stereo not given): the Percent Effect is -16.4%.

Take `Cc1nn(C)c(N(C)C)c1CNC1CCOc2c(F)cccc21` (stereo not given): the Percent Effect was 30.8%.

For the molecule `O=C(CCCc1cn[nH]c1)N1C[C@@H](CN2CCOCC2)[C@@H](CO)C1`, the Percent Effect is -29.7%.

As to `CCCc1cc(NC2CCc3ncnn3C2)n2ncnc2n1` (stereo not given), the Percent Effect came out at 1.41%.

`Cc1cccc(-c2nc(CN3CCc4cnc(C)nc4C3)no2)c1`: the Percent Effect is 6.99%.

`Cc1cccnc1CNCC1(O)CCCN(Cc2ccc(F)cc2)C1=O` (stereo not given): the Percent Effect came out at 4.74%.

With `CCNC(=O)c1ccc(CNCc2c(C)nn(C)c2N(C)C)cc1`, the Percent Effect is -25.7%.

For the molecule `CC(C)OCc1ccc(CNC(=O)CC(F)(F)F)cc1`, the Percent Effect was found to be 12.4%.

Turning to `O=C(c1ccn(-c2cccc(Cl)c2)n1)N1CCN(C2CC2)CC1`, the Percent Effect came to 20.3%.

As to `N#Cc1cccc(S(=O)(=O)N2CCCCC2CCN2CCCC2=O)c1` (stereo not given), the Percent Effect is -20.4%.

Turning to `Cc1nc(C2CCCN(C(=O)CCCn3cccn3)C2)no1` (stereo not given), the Percent Effect is -27.3%.

Take `CN(CCn1nc2ccccn2c1=O)CC(=O)N1CCCC1`: the Percent Effect is -5.38%.

`CNCC(=O)N1CCCC(c2cccc(Nc3nc(C)cc(C)n3)n2)C1` (stereo not given): the Percent Effect was -1.86%.

As to `CCn1cc(CN(C)S(=O)(=O)c2cnn(CC)c2C)c(C)n1`, the Percent Effect was 3.32%.

As to `CCc1nnc2n1CCN(C(=O)c1cc3cc(F)ccc3[nH]1)C2`, the Percent Effect is -31.4%.

On to `CN(C)C(=O)N1C[C@@H]2CCCO[C@@H]2[C@H](N(C)Cc2ccco2)C1`, for which the Percent Effect was -18.8%.

As for `CCc1nc(CN2CCCN(c3nc4ccccc4o3)CC2)no1`, the Percent Effect was -69.6%.

Take `O=C1C(NCc2nnc3n2CCCC3)CCN1CC(F)(F)F` (stereo not given): the Percent Effect was found to be 1.91%.

With `Cc1cc(C(F)(F)F)nn1C(C)C(=O)Nc1ccncc1` (stereo not given), the Percent Effect was -29.5%.

On to `Cc1cnc2c(c1NCc1ccncc1)c(=O)n(C)c(=O)n2C`, for which the Percent Effect turned out to be 1.78%.

Take `CCNC(=O)[C@@H]1C[C@@H](NC(=O)c2cccnc2O)CN1Cc1ccsc1`: the Percent Effect is 19.7%.

On to `Cc1ccc(N(C)C2CCN(C(=O)CCc3ccco3)CC2)nn1`, for which the Percent Effect is -5.22%.

In the case of `COCCC(=O)N1C[C@H]2CN(Cc3cccc(C)n3)C(=O)[C@H]2C1`, the Percent Effect is -18.7%.

Turning to `CN(C)S(=O)(=O)N1C[C@H](Oc2cccnc2)[C@H]2OCCC[C@H]21`, the Percent Effect is -12%.

As to `CC(=O)Nc1ncc(S(=O)(=O)Nc2ccc(F)cc2)s1`, the Percent Effect is -10.2%.

`Cc1n[nH]c(C2CN(C(=O)c3ccnc(C4CC4)n3)CCO2)n1` (stereo not given): the Percent Effect was found to be 28.6%.

Take `O=C1C[C@H]2[C@@H](CCN2C(=O)c2ccccc2)N1CCN1CCOCC1`: the Percent Effect is -0.799%.

With `Cc1nc(CN2CCCC(CCNS(C)(=O)=O)C2)c[nH]1` (stereo not given), the Percent Effect is 13%.

For `Cc1cc(C)cc(C2(C(=O)NC(C)Cn3ccnc3)CC2)c1` (stereo not given), the Percent Effect is -14.1%.

For the molecule `Cc1c(C(=O)NCC2CCCO2)nnn1-c1cccc2c1CCN(C)C2` (stereo not given), the Percent Effect was -26.5%.

`O=C(CN1CCCCC1Cn1cccn1)NC1CCN(C2CC2)CC1` (stereo not given): the Percent Effect stood at 4.12%.

Consider `OC(CN1CCN(c2ncccn2)CC1)c1cccc(F)c1` (stereo not given), for which the Percent Effect was -4.85%.

`CCc1nc(CN(C)CC(c2cccs2)N2CCOCC2)no1` (stereo not given): the Percent Effect was -5.08%.

Regarding `CN(C)C(=O)CN1CCC2(CCCN(Cc3cccn3C)C2)C1=O` (stereo not given), the Percent Effect was -13.9%.

For the molecule `Cn1cc(CCNC(=O)NC2CCS(=O)(=O)C2)cn1` (stereo not given), the Percent Effect is -8.38%.

For the molecule `CCN(c1ccc(C(=O)N2CCCC2)cc1)S(=O)(=O)CC`, the Percent Effect is -13.5%.
